In PubChem BioAssay (Tox21):
Unmarked numbers belong to inactive results. Inconclusive results are not listed. Entries that show only a call come without a potency. Active and inactive are the calls of the source. Unless noted, calls come from the whole dose curve; as a rule, active = well fitted curve in the direction sought with a large enough effect in the repeat runs; inconclusive = weak or mixed curves; inactive = no such curve, though single readings can be large; an effect the other way counts as inactive or inconclusive.

How the values were obtained:
[1] = Human pregnane X receptor (PXR) small molecule agonists, qHTS cell viability counter screen (AID 1346977); note: nearly all actives have a fitted effect of over 50% in size; note: potency is the fitted concentration of half-maximal effect
Summary of the method: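 Readout is CellTiter-Fluor fluorescence from PXR-Luc HepG2 cells. Plated cells rested 5hr, then were treated with compounds for 24hr at 37C and 5% CO2, with reagent present during the last hour.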

[2] = Caspase-3/7 induction in HepG2 cells by small molecules, qHTS assay (AID 1346978); note: nearly all actives have a fitted effect of over 15% in size; note: potency is the fitted concentration of half-maximal effect
Summary of the method: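 Caspase-3/7 induction was measured by Caspase-Glo 3/7 luminescence (30 min, room temperature) after a 17 hr compound exposure of wild-type HepG2 cells seeded at 2,000 per well and pre-incubated 5 hr.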

[3] = Caspase-3/7 induction in CHO-K1 cells by small molecules, qHTS cell viability counter screen (AID 1346979); note: nearly all actives have a fitted effect of over 35% in size; note: potency is the fitted concentration of half-maximal effect
Summary of the method: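 To flag cytotoxic compounds, treated CHO-K1 wild-type cells were given CellTiter-Fluor at 16hr and read fluorescently after 1hr at 37C; the caspase-3/7 luminescence was measured in these same wells.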

[4] = Caspase-3/7 induction in CHO-K1 cells by small molecules, qHTS assay (AID 1346980); note: nearly all actives have a fitted effect of over 15% in size; note: potency is the fitted concentration of half-maximal effect
Summary of the method: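 Luminescent Caspase-Glo 3/7 read (30min, room temperature) quantified apoptosis induction. Cells were wild-type CHO-K1, treated with compound for 17hr at 37 C and 5% CO2.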

[5] = Caspase-3/7 induction in HepG2 cells by small molecules, qHTS cell viability counter screen (AID 1346981); note: nearly all actives have a fitted effect of over 30% in size; note: potency is the fitted concentration of half-maximal effect
Summary of the method: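 After a 5-hr attachment period at 37 C and 5% CO2, wild-type HepG2 cells received compounds in DMSO. Sixteen hours later CellTiter-Fluor was dispensed and the fluorescent signal quantified after a further hour.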

[6] = target: Nuclear receptor subfamily 1 group I member 2 (Homo sapiens) (UniProt O75469); assay: Human pregnane X receptor (PXR) small molecule agonists, qHTS assay (AID 1346982); note: nearly all actives have a fitted effect of over 35% in size; note: potency is the fitted concentration of half-maximal effect
Summary of the method: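 Tox21 qHTS; PXR-Luc HepG2; compounds pinned from DMSO; 24 hr, 37 C; ONE-Glo luciferase detection, 30 min room temperature.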

[7] = target: Acetylcholinesterase (Homo sapiens) (UniProt P22303); assay: Acetylcholinesterase (AChE) small molecule antagonists: colormetric cell-based qHTS assay (AID 1347395; calls by dose curve; note: nearly all actives have a fitted effect of over 30% in size; note: potency is the fitted concentration of half-maximal effect)
Summary of the method: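 Neuroblastoma line SH-SY5Y supplied the enzyme; cells were preincubated with compound for 30 min at 37 C and 5% CO2. Acetylthiocholine with DTNB was then added for 90 min at 37 C, and thiocholine was measured by colour.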

[8] = target: Nuclear receptor subfamily 1 group I member 2 (Rattus norvegicus) (UniProt Q9R1A7); assay: Rat pregnane X receptor (rPXR) activation by small molecules, qHTS assay (AID 1346983); conditions: rPXR luciferase reporter cells, One-Glo luminescence, 24 h; max activation: stronger effect = higher value; note: nearly all actives have a fitted effect of over 20% in size
Summary of the method: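 Luminescent readout (One-Glo luciferase, 30 min room temperature) followed 24 hr compound treatment at 37 C of rPXR cells plated 2,000 per well and preincubated 5hr; qHTS format with compounds delivered in DMSO.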

[9] = target: Nuclear receptor subfamily 1 group I member 2 (Homo sapiens) (UniProt O75469); assay: CYP3A4 induction through human pregnane X receptor (PXR) by small molecules, qHTS assay (AID 1346984); note: nearly all actives have a fitted effect of over 40% in size
Summary of the method: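 Cells (DPX-2; HepG2 with PXR element plus CYP3A4-promoter luciferase) settled 5hr, then were treated 24hr at 37C. A 3hr, 3uM-final Luciferin-IPA step preceded luminescence measurement with One-Glo.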

[10] = target: Nuclear receptor subfamily 1 group I member 2 (Homo sapiens) (UniProt O75469); assay: Human pregnane X receptor (PXR) activation by small molecules, qHTS assay (AID 1346985); note: nearly all actives have a fitted effect of over 40% in size
Summary of the method: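 DPX-2 cells (HepG2 co-transfected with a PXR response element and a CYP3A4-promoter luciferase construct) were seeded at 2,000 per well, rested 5 hr at 37C, then exposed to DMSO-dissolved compounds for 24 hr. Activation was read as luciferase luminescence.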

Chain of Nuclear receptor subfamily 1 group I member 2 (Homo sapiens) (O75469 whole entry, looked up): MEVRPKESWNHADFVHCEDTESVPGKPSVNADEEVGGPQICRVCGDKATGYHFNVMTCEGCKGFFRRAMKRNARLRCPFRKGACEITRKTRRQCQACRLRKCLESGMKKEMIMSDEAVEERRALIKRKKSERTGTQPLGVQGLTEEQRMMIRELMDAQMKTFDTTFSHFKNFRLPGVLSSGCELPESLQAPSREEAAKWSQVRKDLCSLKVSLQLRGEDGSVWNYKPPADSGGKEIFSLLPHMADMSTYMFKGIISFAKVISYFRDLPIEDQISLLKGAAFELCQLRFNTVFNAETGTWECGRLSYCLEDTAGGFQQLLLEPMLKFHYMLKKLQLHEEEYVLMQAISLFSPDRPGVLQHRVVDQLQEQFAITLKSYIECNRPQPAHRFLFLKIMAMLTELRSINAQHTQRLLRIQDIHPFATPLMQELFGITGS
Chain of Acetylcholinesterase (Homo sapiens) (P22303 whole entry, looked up): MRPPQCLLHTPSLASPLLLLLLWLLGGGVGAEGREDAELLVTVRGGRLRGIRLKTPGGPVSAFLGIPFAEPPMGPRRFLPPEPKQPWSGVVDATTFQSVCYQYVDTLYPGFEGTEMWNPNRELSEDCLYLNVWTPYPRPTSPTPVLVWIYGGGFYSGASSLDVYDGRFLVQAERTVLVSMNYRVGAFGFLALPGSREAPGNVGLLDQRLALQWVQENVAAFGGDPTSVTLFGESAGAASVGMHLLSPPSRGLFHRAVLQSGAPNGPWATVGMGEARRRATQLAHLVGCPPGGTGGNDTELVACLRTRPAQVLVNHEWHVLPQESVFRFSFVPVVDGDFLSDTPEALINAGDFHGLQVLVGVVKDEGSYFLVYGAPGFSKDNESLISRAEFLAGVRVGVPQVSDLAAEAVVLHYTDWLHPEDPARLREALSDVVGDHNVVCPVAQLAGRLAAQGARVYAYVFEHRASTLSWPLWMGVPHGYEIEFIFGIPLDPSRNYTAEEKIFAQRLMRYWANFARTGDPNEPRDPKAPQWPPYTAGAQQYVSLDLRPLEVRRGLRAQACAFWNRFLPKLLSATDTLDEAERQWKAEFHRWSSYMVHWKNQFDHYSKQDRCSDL
Chain of Nuclear receptor subfamily 1 group I member 2 (Rattus norvegicus) (Q9R1A7 whole entry, looked up): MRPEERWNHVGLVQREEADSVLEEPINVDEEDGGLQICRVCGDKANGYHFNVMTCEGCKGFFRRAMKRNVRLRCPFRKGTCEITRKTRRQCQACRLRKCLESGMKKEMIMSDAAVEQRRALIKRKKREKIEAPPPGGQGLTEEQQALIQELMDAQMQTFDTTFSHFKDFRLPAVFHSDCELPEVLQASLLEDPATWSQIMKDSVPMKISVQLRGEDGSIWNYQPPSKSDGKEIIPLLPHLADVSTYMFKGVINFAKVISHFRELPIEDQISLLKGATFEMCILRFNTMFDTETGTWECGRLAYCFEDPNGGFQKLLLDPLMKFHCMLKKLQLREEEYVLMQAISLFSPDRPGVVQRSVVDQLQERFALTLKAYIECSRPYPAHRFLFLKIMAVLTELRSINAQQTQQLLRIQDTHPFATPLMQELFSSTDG

## N#Cc1sc2c(=O)c3ccccc3c(=O)c=2sc1C#N
[1]
  Potency: 9690 nM (active)
[2]
  Potency: inactive
[3]
  Potency: 21700 nM (active)
[4]
  Potency: inactive
[5]
  Potency: 21700 nM (active)
[6]
  Potency: 2730 nM (active)
[7]
  Potency: 44800 nM (active)

## CC(Cc1ccc(OCC(=O)O)cc1)NCC(O)c1csc(C(F)(F)F)n1 (stereo unspecified)
[1]
  Potency: inactive
[2]
  Potency: inactive
[3]
  Potency: inactive
[4]
  Potency: inactive
[5]
  Potency: inactive
[6]
  Potency: inactive
[7]
  Potency: inactive

## CN
[1]
  Potency: inactive
[2]
  Potency: inactive
[3]
  Potency: inactive
[4]
  Potency: inactive
[5]
  Potency: inactive

## CC(=O)[O-].CC(=O)[O-].[Co+2]
[1]
  Potency: inactive
[2]
  Potency: inactive
[3]
  Potency: inactive
[4]
  Potency: inactive
[5]
  Potency: inactive

## CCn1cc[n+](C)c1 (tested in a mixture with another compound)
[1]
  Potency: inactive
[2]
  Potency: inactive
[3]
  Potency: inactive
[4]
  Potency: inactive
[5]
  Potency: inactive

## O.O.O.O.O.O.O=S(=O)([O-])[O-].[Ni+2]
[1]
  Potency: inactive
[2]
  Potency: inactive
[3]
  Potency: inactive
[4]
  Potency: inactive
[5]
  Potency: inactive

## CCOC(=O)Cc1ccccc1
[1]
  Potency: inactive
[2]
  Potency: inactive
[3]
  Potency: inactive
[4]
  Potency: inactive
[5]
  Potency: inactive
[6]
  Potency: inactive
[7]
  Potency: inactive

## CC(Cc1ccccc1)N(C)Cc1ccco1 (stereo unspecified)
[1]
  Potency: inactive
[2]
  Potency: inactive
[3]
  Potency: inactive
[4]
  Potency: inactive
[5]
  Potency: inactive
[6]
  Potency: inactive
[7]
  Potency: inactive

## [Cl-].[Cl-].[Cl-].[Yb+3]
[1]
  Potency: inactive
[2]
  Potency: inactive
[3]
  Potency: inactive
[4]
  Potency: inactive
[5]
  Potency: inactive

## CC(Cc1ccc(O)cc1)NCC(O)c1cc(O)cc(O)c1 (stereo unspecified)
[1]
  Potency: inactive
[2]
  Potency: inactive
[3]
  Potency: inactive
[4]
  Potency: inactive
[5]
  Potency: inactive
[6]
  Potency: inactive
[8]
  max activation: -1.7%
[9]
  Potency: inactive
[10]
  Potency: inactive

## O=[N+]([O-])c1ccc(CCl)cc1
[1]
  Potency: inactive
[2]
  Potency: inactive
[3]
  Potency: inactive
[4]
  Potency: inactive
[5]
  Potency: inactive
[6]
  Potency: inactive
[7]
  Potency: inactive

## C=C(C)C(=O)[O][Sn]([CH2]CCC)([CH2]CCC)[CH2]CCC
[1]
  Potency: 306 nM (active)
[2]
  Potency: 2170 nM (active)
[3]
  Potency: 306 nM (active)
[4]
  Potency: 433 nM (active)
[5]
  Potency: 2430 nM (active)
[6]
  Potency: 193 nM (active)
[7]
  Potency: inactive

## CC(=O)[O][Sn]([c]1ccccc1)([c]1ccccc1)[c]1ccccc1
[1]
  Potency: 306 nM (active)
[2]
  Potency: 306 nM (active)
[3]
  Potency: 154 nM (active)
[4]
  Potency: 122 nM (active)
[5]
  Potency: 2730 nM (active)
[6]
  Potency: 243 nM (active)
[7]
  Potency: inactive

## CCC1(CC)C(=O)N=C(O)NC1=O
[1]
  Potency: inactive
[2]
  Potency: inactive
[3]
  Potency: inactive
[4]
  Potency: inactive
[5]
  Potency: inactive
[7]
  Potency: inactive

## CNC(C)(C)Cc1ccccc1
[1]
  Potency: inactive
[2]
  Potency: inactive
[3]
  Potency: inactive
[4]
  Potency: inactive
[5]
  Potency: inactive
[8]
  max activation: -0.549%
[9]
  Potency: inactive
[10]
  Potency: inactive
[7]
  Potency: inactive

## O=P(Cl)(Cl)Cl
[1]
  Potency: inactive
[2]
  Potency: inactive
[3]
  Potency: inactive
[4]
  Potency: inactive
[5]
  Potency: inactive
[6]
  Potency: inactive
[7]
  Potency: inactive

## O=C(Cl)c1ccccc1F
[1]
  Potency: inactive
[2]
  Potency: inactive
[3]
  Potency: inactive
[4]
  Potency: inactive
[5]
  Potency: inactive
[6]
  Potency: inactive
[7]
  Potency: inactive

## N#CSCc1ccccc1
[1]
  Potency: inactive
[2]
  Potency: inactive
[3]
  Potency: inactive
[4]
  Potency: inactive
[5]
  Potency: inactive
[6]
  Potency: 43500 nM (active)
[7]
  Potency: inactive

## CCCCC(CC)COC(=O)OOC(C)(C)C (stereo unspecified)
[1]
  Potency: inactive
[2]
  Potency: inactive
[3]
  Potency: inactive
[4]
  Potency: inactive
[5]
  Potency: inactive
[6]
  Potency: inactive
[7]
  Potency: inactive

## [F][Sn]([c]1ccccc1)([c]1ccccc1)[c]1ccccc1
[1]
  Potency: 86.3 nM (active)
[2]
  Potency: 193 nM (active)
[3]
  Potency: 43.3 nM (active)
[4]
  Potency: 61.1 nM (active)
[5]
  Potency: 1220 nM (active)
[7]
  Potency: inactive

## O=[N+]([O-])c1ccccc1-c1ccccc1
[1]
  Potency: inactive
[2]
  Potency: inactive
[3]
  Potency: inactive
[4]
  Potency: inactive
[5]
  Potency: inactive
[6]
  Potency: inactive
[7]
  Potency: inactive

## COC(=O)N(OC)c1ccccc1COc1ccn(-c2ccc(Cl)cc2)n1
[1]
  Potency: 5450 nM (active)
[2]
  Potency: inactive
[3]
  Potency: 43.3 nM (active)
[4]
  Potency: inactive
[5]
  Potency: 54500 nM (active)
[6]
  Potency: 68600 nM (active)
[7]
  Potency: inactive

## O=C(Nc1ccc(F)cc1F)c1cccnc1Oc1cccc(C(F)(F)F)c1
[1]
  Potency: inactive
[2]
  Potency: inactive
[3]
  Potency: inactive
[4]
  Potency: inactive
[5]
  Potency: inactive
[6]
  Potency: 4240 nM (active)
[7]
  Potency: inactive

## ClCBr
[1]
  Potency: inactive
[2]
  Potency: inactive
[3]
  Potency: inactive
[4]
  Potency: inactive
[5]
  Potency: inactive
[6]
  Potency: inactive
[7]
  Potency: inactive

## C=CC(=O)[O][Sn]([CH2]CCC)([CH2]CCC)[CH2]CCC
[1]
  Potency: 686 nM (active)
[2]
  Potency: 2430 nM (active)
[3]
  Potency: 686 nM (active)
[4]
  Potency: 1220 nM (active)
[5]
  Potency: 3860 nM (active)
[6]
  Potency: 172 nM (active)
[7]
  Potency: inactive

## Cc1ccn2nc(S(=O)(=O)Nc3c(F)cccc3F)nc2n1
[1]
  Potency: inactive
[2]
  Potency: inactive
[3]
  Potency: inactive
[4]
  Potency: inactive
[5]
  Potency: inactive
[7]
  Potency: inactive

## [O-][Cl+3]([O-])([O-])O
[1]
  Potency: inactive
[2]
  Potency: inactive
[3]
  Potency: inactive
[4]
  Potency: inactive
[5]
  Potency: inactive
[6]
  Potency: inactive
[7]
  Potency: inactive

## CNC(=O)O/N=C(\C)C(C)S(C)(=O)=O (stereo unspecified)
[1]
  Potency: inactive
[2]
  Potency: inactive
[3]
  Potency: inactive
[4]
  Potency: inactive
[5]
  Potency: inactive
[7]
  Potency: 355000 nM (active)
